# Reference: the supplement of paper PMC6555819
# Tests used:
# Assay in all cases: PBM binding z-score (relative to random genomic background probes); higher = stronger binding; sequences stand for … in GC…GCGATTGACAGCGTAGAATGAAGG
# [1] = tested on: PPARg:RXRa DBDmut IVT, anti-RXR (DBD mutation: RXRa K156A/R161A, NR concentration 270 nM, RXRa partner concentration 90 nM)
# In short: (§1)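 Binding buffer was PBS pH 7.4 with 2% milk, 0.02% Triton X-100, 1 mM DTT, 0.2 mg/mL BSA and 0.4 mg/ml salmon testes DNA. In it, ligand-free nuclear receptor dimers were incubated 1 h on custom Agilent 4×180K protein-binding microarrays carrying double-stranded probes. Antibodies against each partner (one per run) detected binding, and z-scores were calculated against random background probes after regression normalization of scanned fluorescence.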
# [2] = tested on: PPARg:RXRa IVT, anti-PPARg (NR concentration 270 nM, RXRa partner concentration 90 nM)
# In short: as §1
# [3] = tested on: PPARg DBDmut:RXRa IVT, anti-PPARg (DBD mutation: PPARg1 K132A/R137A, NR concentration 270 nM, RXRa partner concentration 90 nM)
# In short: as §1
# [4] = tested on: PPARg DBDmut IVT, anti-PPARg (DBD mutation: PPARg1 K132A/R137A, NR concentration 270 nM)
# In short: as §1
# [5] = tested on: PPARg homodimer (NR concentration 180 nM)
# In short: as §1
# [6] = tested on: PXR:RXRa (NR concentration 270 nM, RXRa partner concentration 90 nM)
# In short: as §1
# [7] = tested on: PXR homodimer (NR concentration 270 nM)
# In short: as §1
# [8] = tested on: RARa:RXR (NR concentration 270 nM, RXRa partner concentration 90 nM)
# In short: as §1
# [9] = tested on: RARa homodimer (NR concentration 270 nM)
# In short: as §1
# [10] = tested on: RARb:RXRa (NR concentration 270 nM, RXRa partner concentration 90 nM)
# In short: as §1
# [11] = tested on: RARb homodimer (NR concentration 270 nM)
# In short: as §1
# [12] = tested on: RARg:RXRa (NR concentration 270 nM, RXRa partner concentration 90 nM)
# In short: as §1
# [13] = tested on: RARg homodimer (NR concentration 270 nM)
# In short: as §1
# [14] = tested on: RXRa DBDmut IVT, anti-RXR (DBD mutation: RXRa K156A/R161A, NR concentration 90 nM)
# In short: as §1
# [15] = tested on: RXRa homodimer (NR concentration 180 nM)
# In short: as §1
# [16] = tested on: THRa:RXRa (NR concentration 90 nM, RXRa partner concentration 90 nM)
# In short: as §1
# [17] = tested on: THRa homodimer (NR concentration 90 nM)
# In short: as §1
# [18] = tested on: VDR homodimer (NR concentration 270 nM)
# In short: as §1
Sequence,PBM binding z-score [1],PBM binding z-score [2],PBM binding z-score [3],PBM binding z-score [4],PBM binding z-score [5],PBM binding z-score [6],PBM binding z-score [7],PBM binding z-score [8],PBM binding z-score [9],PBM binding z-score [10],PBM binding z-score [11],PBM binding z-score [12],PBM binding z-score [13],PBM binding z-score [14],PBM binding z-score [15],PBM binding z-score [16],PBM binding z-score [17],PBM binding z-score [18]
ATATGTAGATTATCGGGTCATTCAGTTTGCGCAT,2.57,2.72,1.49,1.26,1.63,3.39,6.51,2.84,0.767,1.85,2.3,1.94,1.35,1.21,2.45,3.14,2.5,4.05
CCACCAAGGTGAACAAGGTCGTTGATTACTATTC,2.14,2.55,0.528,0.567,1.61,3.17,2.75,2.58,0.52,2.37,2.39,2.05,1.62,1.32,2.07,3.42,2.4,3.07
TCAGACAGGTGAAGGTAACTCATGTACGCAGTCG,2.93,1.04,0.0578,0.317,0.397,0.672,0.214,0.117,0.348,1.04,0.741,0.76,0.656,1.32,1.02,0.677,0.193,0.0395
CCAGACAGGTGAAAGGTAAATCAGTCTGGTACGC,1.86,2.8,0.0874,-1.06,2.52,0.697,-0.183,1.67,0.663,1.04,0.653,1.04,0.721,-0.121,1.85,0.832,-0.308,0.0909
CCTTACGGGTCACGAGGTTATAGCCCGACGAGCG,3.74,5.56,0.959,1.66,3.14,4.59,-0.00848,6.27,0.153,4.74,4.11,6.07,5.36,1.81,6.74,3.65,1.07,2.03
AATACAGGGTCATCGTAGGCAAGAGTACGCACAG,2.91,4.3,1.57,1.49,4.01,4.55,0.721,5.8,1.82,4.46,3.24,5.6,5.07,3.51,6.7,4.16,1.5,3.96
TCTCGGAGGACACGAAGGTCAGACCTTTCCAGAG,1.65,0.996,-0.713,-0.138,1.39,2.12,0.898,2.4,0.387,3.59,3.98,3.27,3.81,1.03,1.94,3.08,1.21,1.44
TCTCGGAGGACACGAAGCTCAGAGCTTTCCAGAG,1.41,-0.21,-1.23,-1.14,-0.926,-0.254,-0.712,-0.204,-0.988,1.24,0.381,0.265,0.869,0.583,-0.175,1.23,0.177,-0.5
CTCGACAGGTCGTGCTCAGGTGAGTATACCAAAC,0.245,0.534,-0.84,-0.0221,0.723,0.437,-0.328,1.08,-0.81,1.42,1.11,2.21,1.33,0.53,1.3,3.08,0.709,0.293
CGAACGAGGGCATGAGGTGATAGCAAATGCCGAT,3.25,3.37,0.644,-0.341,0.574,0.422,-0.352,1.16,0.0615,2.26,1.11,1.88,1.83,1.56,1.32,2.26,0.557,0.945
CTCGAAAGGTCGTGCTCCGGTGAGTATACCAAAC,0.784,1.77,0.64,0.56,2.34,3.57,0.18,4.87,-0.416,4.04,3.04,5.03,3.94,2.08,5.18,3.06,0.517,1.26
TCGAGTAGGTTCCCAATGGGGCATTCAGCTTTCT,0.883,0.261,-1.28,-1.09,-0.805,-0.411,-1.24,-0.343,-1.9,-0.327,-0.191,-0.766,-0.954,0.269,-0.493,-0.435,-0.628,-1.15
ACAGACAGGTGATGATGGTAACTCAGGCTATCAT,-0.209,0.395,-0.375,0.608,0.0138,0.234,0.57,0.211,0.598,0.146,0.184,0.343,0.369,-0.173,0.335,0.48,0.015,0.157
TGAATGAGGTTATAAGATCAGGGACCGTTGCAAA,1.22,1.99,0.832,-0.0564,0.812,0.874,0.0306,1.43,-0.64,1.33,0.518,1.43,0.648,0.574,1.83,1.75,0.103,0.401
TCTTGTAGATCAAGCAGGTTTAGAAAGCCTGAGT,1.37,0.0829,-0.44,0.305,-0.478,0.273,-0.0713,-0.152,-0.252,-0.191,-0.518,-0.361,-0.474,0.521,-0.16,-0.173,-0.583,0.0833
ATCTCTAGCTAACCAAGTTCAGTGAATGCCGAAC,-0.58,-0.0463,0.368,0.475,0.651,1.32,1.49,0.181,0.128,0.746,1.01,0.314,0.399,0.573,0.0234,0.509,0.214,2.29
AGAATGAGTTTACCAAAGATCAGGGAAACGCTTG,-0.401,-0.237,0.734,-0.0652,-0.566,0.296,0.241,-0.198,-0.325,0.347,-0.757,-0.0513,0.236,3,0.272,-0.103,-0.687,1.78
GCGACTGGGGCAAAACAGGTTACCATAAGGTTGG,3.9,3.17,-0.443,-0.478,-0.0203,0.334,-0.325,0.794,-0.332,0.897,1.31,0.535,0.627,-0.186,0.658,2.3,0.0603,-0.526
ATCGAAAGGTCGAAGGTGAGTGTACCCACCCGAA,-0.0432,2.32,1.7,0.661,1.79,3.07,0.136,4.01,-0.116,3.86,2.58,4.02,3.37,0.847,5.11,2.3,0.0687,0.737
CTTAGCAGGCCAGGGTCACTCAAGCATTTCGCTT,1.45,1.72,-0.582,-0.865,0.785,2.67,-0.227,3.2,-0.241,2.81,2.87,2.99,2.53,0.934,3.39,2.93,1.32,1.28
ATCGAAAGGTCGTGAGGAGAGTATACAGAAAGGC,0.395,1.64,1.22,1.09,2.69,3.21,0.666,4.09,0.902,3.91,2.56,4.52,4.04,1.59,5.22,2.7,0.251,0.69
GCTCGGAGGACAAGGTCAGAGCTTTGTCCGTAGA,-0.433,0.861,-1.56,-1.45,0.708,1.55,-0.264,2.24,-0.542,3.52,2.9,3.28,3.6,0.373,2.33,2.87,1.13,0.705
CCTACTGGGCCAAAGGTCGTTGATTCCAATGCTC,5.47,5.6,0.111,-0.79,1.18,2.45,0.0615,3.09,-0.377,1.97,2.03,2.66,1.07,0.474,2.82,1.5,0.0932,0.435
ATATGTAGGTTACGGGTCATTCAGGTTGGTTCGC,7.79,7.99,5.13,4.88,3.88,4.78,1.67,4.07,1.28,2.92,3.24,3.35,2.58,1.69,4.31,3.15,1.49,3.37
CGAACTAGGTCATTCAGGACAGTGAATACATTGA,8.1,7.91,2.05,1.68,1.19,2.04,1.68,2.17,0.688,3.61,2.72,3.7,4.69,2.77,2.8,3.63,2.13,2.27
GCTAGCAGGGCATTTGGGTCACTCAATGACGGGC,2.42,3.14,0.0662,-0.844,0.341,1.06,0.171,1,-0.58,1.76,1.89,1.32,1.26,0.672,1.16,2.07,0.291,0.573
GCTAGTTGGTCAGTTAAAGGTCACACACCGGTCG,1.33,2.95,0.429,0.266,5.59,4.98,1.44,6.18,2.99,4.13,5.09,5.56,4.82,0.773,5.12,3.53,2.36,2.33
TCTCGGAGGAAACGAAGGTCAGAGCTTTCCAGAG,0.867,-0.0763,-1.61,-1.24,0.766,0.848,-0.378,1.7,-0.763,2.03,2.69,1.88,1.53,-0.239,1.5,1.38,-0.547,-0.0279
CCTTACGGGTCACGAGGTTATAGTACGACGAGCG,4.32,5.17,1.09,0.529,2.24,4.61,0.539,6.16,1.16,4.59,3.95,6.29,6,1.55,7.51,3.87,1.19,2.14
